From the supplement of paper PMC10849652
Targets with a hit are over-represented here; the source holds about 7,900 in all. About 0.6% of all pairs of compound and target were hits. Values without a mark were called inactive.

Legend:
Assay in all cases: log2 fold change, soluble protein after heating vs DMSO (PISA); higher = thermal stabilisation; K562 cells, 10 uM, 30 min; active = over 0.2 and 3.5 SD of the protein, either way, in both replicates (recomputed)
erlotinib = compound: C#Cc1cccc(Nc2ncnc3cc(OCCOC)c(OCCOC)cc23)c1 [erlotinib]
Method in brief: (§1)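 Aliquots of K562 cells (2×10^6 cells/mL) treated with 10 μM compound for 30 min were heated for 3 min over 48°C-58°C. After pooling and extraction in PBS with 0.5% NP-40 at 4°C, soluble protein from a 21,000xg, 90 min spin was quantified by TMTpro 16plex LC-MS/MS with channel sums equalised. Thermal stability is expressed against control samples, from duplicates, as a log2 fold change.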

[1] = compound: C/C(=N\NC(=O)C1=CC(=CC=C1)S(=O)(=O)N2CCOCC2)/C3=C(C=CC(=C3)Cl)O
Method in brief: as §1

[2] = compound: C1=CC(=C(C=C1Cl)C2=NC3=NC=CN=C3C(=N2)NC4=CC=NC=C4)F
Method in brief: as §1

[3] = compound: C1=CC(=CC=C1C2=NC3=C(N2)C=C(C=C3)C(=O)N)OC4=CC=C(C=C4)Cl
Method in brief: as §1

[4] = compound: C1=CC2=C(C=CC(=C2)/C=C\3/C(=O)NC(=NCC4=CC=CS4)S3)N=C1
Method in brief: as §1

[5] = compound: C1=CC2=NC=CN=C2C=C1/C=C/3\C(=O)NC(=O)S3
Method in brief: as §1

[6] = compound: C1=CC=C(C=C1)C2=NC(=C(N2)C3=CC=NC=C3)C4=CC(=C(C=C4)Cl)O
Method in brief: as §1

[7] = compound: C1=CC=C2C(=C1)C3=NNC4=CC=CC(=C43)C2=O
Method in brief: as §1

[8] = compound: C1CCN(C1)C(=O)NC2=CC=CC(=C2)NC3=NC=C(C(=N3)NCCC4=CN=CN4)Br
Method in brief: as §1

[9] = compound: C1CN(CCC1(CC2=CC=C(C=C2)Cl)N)C3=NC=NC4=C3C=CN4
Method in brief: as §1

IRAK-1-4 Inhibitor I = compound: C1COCCN1CCN2C3=CC=CC=C3N=C2NC(=O)C4=CC(=CC=C4)[N+](=O)[O-] [IRAK-1-4 Inhibitor I]
Method in brief: as §1

ibrutinib = compound: C=CC(=O)N1CCC[C@@H](n2nc(-c3ccc(Oc4ccccc4)cc3)c3c(N)ncnc32)C1 [ibrutinib]
Method in brief: as §1

[10] = compound: CC(=O)c1cnc2ccc(-c3cc(Cl)c(O)c(Cl)c3)nc2c1N[C@H]1CC[C@H](CN(C)C)CC1
Method in brief: as §1

ralimetinib = compound: CC(C)(C)Cn1c(N)nc2ccc(-c3[nH]c(C(C)(C)C)nc3-c3ccc(F)cc3)nc21 [ralimetinib]
Method in brief: as §1

[11] = compound: CC(C)(O)CC(=O)NCCn1ccc2ncnc(Nc3ccc(Oc4cccc(C(F)(F)F)c4)c(Cl)c3)c21
Method in brief: as §1

[12] = compound: CC(C)C1=C2N=C(C=C(N2N=C1)NCC3=CC=CC=C3)NCCCCCCN
Method in brief: as §1

[13] = compound: CC(C)C[C@@H](C=O)NC(=O)[C@H](CC(C)C)NC(=O)[C@H](CC(C)C)NC(=O)OCc1ccccc1
Method in brief: as §1

pinometostat = compound: CC(C)N(C[C@H]1O[C@@H](n2cnc3c(N)ncnc32)[C@H](O)[C@@H]1O)[C@H]1C[C@@H](CCc2nc3cc(C(C)(C)C)ccc3[nH]2)C1 [pinometostat]
Method in brief: as §1

[14] = compound: CC1=C(C(CC(=O)N1)C2=CC=C(C=C2)C(F)(F)F)C(=O)NC3=C(C=C4C(=C3)C=NN4)F
Method in brief: as §1

[15] = compound: CC1=C(C2=C(C=C1)C(=O)C3=CC=CC=C3N2CCCN)C
Method in brief: as §1

Target: CSNK2A2 (UniProt P19784)
UniProt P19784, sequence (P19784 whole entry, looked up): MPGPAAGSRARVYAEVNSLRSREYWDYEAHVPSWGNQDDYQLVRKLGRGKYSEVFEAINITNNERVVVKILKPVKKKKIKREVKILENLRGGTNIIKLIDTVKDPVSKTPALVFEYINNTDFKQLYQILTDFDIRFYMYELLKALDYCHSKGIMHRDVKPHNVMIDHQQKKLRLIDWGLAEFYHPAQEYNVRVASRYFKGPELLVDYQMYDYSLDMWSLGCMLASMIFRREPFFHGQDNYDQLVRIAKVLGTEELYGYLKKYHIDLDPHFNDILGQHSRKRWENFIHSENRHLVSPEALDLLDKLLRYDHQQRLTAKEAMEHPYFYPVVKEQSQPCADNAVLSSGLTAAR
- log2 fold change (erlotinib): -0.053
- log2 fold change [1]: -0.08
- log2 fold change [2]: 0.046
- log2 fold change [3]: -0.006
- log2 fold change [4]: 0.22 (active)
- log2 fold change [5]: 0.591 (active)
- log2 fold change [6]: -0.038
- log2 fold change [7]: 0.185
- log2 fold change [8]: 0.034
- log2 fold change [9]: -0.047
- log2 fold change (IRAK-1-4 Inhibitor I): 0.033
- log2 fold change (ibrutinib): 0.006
- log2 fold change [10]: 0.585 (active)
- log2 fold change (ralimetinib): 0.001
- log2 fold change [11]: -0.065
- log2 fold change [12]: 0.026
- log2 fold change [13]: -0.029
- log2 fold change (pinometostat): 0.149
- log2 fold change [14]: 0.009
- log2 fold change [15]: 0.235 (active)

Target: CHAMP1 (UniProt Q96JM3)
UniProt Q96JM3, sequence (Q96JM3 whole entry, looked up): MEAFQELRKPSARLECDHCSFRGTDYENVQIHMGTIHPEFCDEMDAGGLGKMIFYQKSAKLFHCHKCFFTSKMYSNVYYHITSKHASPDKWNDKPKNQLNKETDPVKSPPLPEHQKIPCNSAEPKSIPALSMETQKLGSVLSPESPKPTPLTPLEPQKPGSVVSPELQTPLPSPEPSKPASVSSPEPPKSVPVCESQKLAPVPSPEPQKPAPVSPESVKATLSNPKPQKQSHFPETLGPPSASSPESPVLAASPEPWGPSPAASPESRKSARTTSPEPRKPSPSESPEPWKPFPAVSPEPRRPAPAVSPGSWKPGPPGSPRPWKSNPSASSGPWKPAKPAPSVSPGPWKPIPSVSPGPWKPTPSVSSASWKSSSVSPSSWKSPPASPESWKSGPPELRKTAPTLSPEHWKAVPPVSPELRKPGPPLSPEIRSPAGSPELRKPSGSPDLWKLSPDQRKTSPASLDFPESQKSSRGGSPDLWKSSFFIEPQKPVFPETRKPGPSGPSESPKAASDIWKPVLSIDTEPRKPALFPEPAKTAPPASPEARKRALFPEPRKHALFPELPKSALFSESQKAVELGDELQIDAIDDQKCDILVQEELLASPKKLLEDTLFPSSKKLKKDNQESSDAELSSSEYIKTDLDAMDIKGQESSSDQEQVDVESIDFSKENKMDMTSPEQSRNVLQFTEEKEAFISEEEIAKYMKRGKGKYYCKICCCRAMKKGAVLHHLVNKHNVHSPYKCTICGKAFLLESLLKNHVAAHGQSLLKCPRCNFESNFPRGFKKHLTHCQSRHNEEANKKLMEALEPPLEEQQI
- log2 fold change (erlotinib): 0.083
- log2 fold change [1]: 0.004
- log2 fold change [2]: 0.075
- log2 fold change [3]: 0.03
- log2 fold change [4]: 0.023
- log2 fold change [5]: 0.014
- log2 fold change [6]: -0.01
- log2 fold change [7]: -0.06
- log2 fold change [8]: 0.004
- log2 fold change [9]: 0.064
- log2 fold change (IRAK-1-4 Inhibitor I): 0.047
- log2 fold change (ibrutinib): 0.066
- log2 fold change [10]: -0.207
- log2 fold change (ralimetinib): 0.033
- log2 fold change [11]: -0.036
- log2 fold change [12]: -0.047
- log2 fold change [13]: -0.015
- log2 fold change (pinometostat): 0.034
- log2 fold change [14]: 0.004
- log2 fold change [15]: -0.23 (active)

Target: CTBS (UniProt Q01459)
UniProt Q01459, sequence (Q01459 whole entry, looked up): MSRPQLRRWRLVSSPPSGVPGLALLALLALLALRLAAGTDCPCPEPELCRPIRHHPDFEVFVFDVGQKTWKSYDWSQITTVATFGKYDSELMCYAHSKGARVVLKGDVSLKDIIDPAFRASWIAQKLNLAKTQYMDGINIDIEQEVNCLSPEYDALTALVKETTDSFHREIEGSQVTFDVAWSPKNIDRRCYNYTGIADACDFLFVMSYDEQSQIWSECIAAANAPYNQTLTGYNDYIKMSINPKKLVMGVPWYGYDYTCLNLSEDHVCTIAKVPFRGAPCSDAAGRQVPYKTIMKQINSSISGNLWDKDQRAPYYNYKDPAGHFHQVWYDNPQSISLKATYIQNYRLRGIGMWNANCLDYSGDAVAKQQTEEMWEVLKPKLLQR
- log2 fold change (erlotinib): 0.037
- log2 fold change [1]: -0.008
- log2 fold change [2]: -0.1
- log2 fold change [3]: -0.023
- log2 fold change [4]: 0.039
- log2 fold change [5]: 0.013
- log2 fold change [6]: -0.089
- log2 fold change [7]: -0.002
- log2 fold change [8]: -0.083
- log2 fold change [9]: 0.048
- log2 fold change (IRAK-1-4 Inhibitor I): 0.073
- log2 fold change (ibrutinib): 0.067
- log2 fold change [10]: -0.082
- log2 fold change (ralimetinib): -0.035
- log2 fold change [11]: 0.018
- log2 fold change [12]: -0.151
- log2 fold change [13]: -0.028
- log2 fold change (pinometostat): -0.009
- log2 fold change [14]: 0.1
- log2 fold change [15]: -0.061

Target: CAB39L (UniProt Q9H9S4)
UniProt Q9H9S4, sequence (Q9H9S4 whole entry, looked up): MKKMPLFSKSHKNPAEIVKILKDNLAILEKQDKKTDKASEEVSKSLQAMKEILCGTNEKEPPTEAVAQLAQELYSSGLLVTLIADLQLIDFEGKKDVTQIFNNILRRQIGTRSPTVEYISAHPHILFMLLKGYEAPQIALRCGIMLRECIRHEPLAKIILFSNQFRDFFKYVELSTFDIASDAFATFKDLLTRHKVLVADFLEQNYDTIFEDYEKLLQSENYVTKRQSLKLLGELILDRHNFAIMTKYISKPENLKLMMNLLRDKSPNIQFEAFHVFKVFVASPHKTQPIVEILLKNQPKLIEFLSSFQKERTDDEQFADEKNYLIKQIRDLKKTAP
- log2 fold change (erlotinib): -0.026
- log2 fold change [1]: -0.001
- log2 fold change [2]: -0.088
- log2 fold change [3]: 0.065
- log2 fold change [4]: 0.042
- log2 fold change [5]: 0.015
- log2 fold change [6]: 0.007
- log2 fold change [7]: -0.117
- log2 fold change [8]: -0.068
- log2 fold change [9]: -0.306
- log2 fold change (IRAK-1-4 Inhibitor I): 0.018
- log2 fold change (ibrutinib): 0.001
- log2 fold change [10]: -0.126
- log2 fold change (ralimetinib): 0.057
- log2 fold change [11]: -0.152
- log2 fold change [12]: -0.024
- log2 fold change [13]: 0.032
- log2 fold change (pinometostat): 0.102
- log2 fold change [15]: -0.483

Target: CEMIP2 (UniProt Q9UHN6)
UniProt Q9UHN6, sequence (Q9UHN6 whole entry, looked up): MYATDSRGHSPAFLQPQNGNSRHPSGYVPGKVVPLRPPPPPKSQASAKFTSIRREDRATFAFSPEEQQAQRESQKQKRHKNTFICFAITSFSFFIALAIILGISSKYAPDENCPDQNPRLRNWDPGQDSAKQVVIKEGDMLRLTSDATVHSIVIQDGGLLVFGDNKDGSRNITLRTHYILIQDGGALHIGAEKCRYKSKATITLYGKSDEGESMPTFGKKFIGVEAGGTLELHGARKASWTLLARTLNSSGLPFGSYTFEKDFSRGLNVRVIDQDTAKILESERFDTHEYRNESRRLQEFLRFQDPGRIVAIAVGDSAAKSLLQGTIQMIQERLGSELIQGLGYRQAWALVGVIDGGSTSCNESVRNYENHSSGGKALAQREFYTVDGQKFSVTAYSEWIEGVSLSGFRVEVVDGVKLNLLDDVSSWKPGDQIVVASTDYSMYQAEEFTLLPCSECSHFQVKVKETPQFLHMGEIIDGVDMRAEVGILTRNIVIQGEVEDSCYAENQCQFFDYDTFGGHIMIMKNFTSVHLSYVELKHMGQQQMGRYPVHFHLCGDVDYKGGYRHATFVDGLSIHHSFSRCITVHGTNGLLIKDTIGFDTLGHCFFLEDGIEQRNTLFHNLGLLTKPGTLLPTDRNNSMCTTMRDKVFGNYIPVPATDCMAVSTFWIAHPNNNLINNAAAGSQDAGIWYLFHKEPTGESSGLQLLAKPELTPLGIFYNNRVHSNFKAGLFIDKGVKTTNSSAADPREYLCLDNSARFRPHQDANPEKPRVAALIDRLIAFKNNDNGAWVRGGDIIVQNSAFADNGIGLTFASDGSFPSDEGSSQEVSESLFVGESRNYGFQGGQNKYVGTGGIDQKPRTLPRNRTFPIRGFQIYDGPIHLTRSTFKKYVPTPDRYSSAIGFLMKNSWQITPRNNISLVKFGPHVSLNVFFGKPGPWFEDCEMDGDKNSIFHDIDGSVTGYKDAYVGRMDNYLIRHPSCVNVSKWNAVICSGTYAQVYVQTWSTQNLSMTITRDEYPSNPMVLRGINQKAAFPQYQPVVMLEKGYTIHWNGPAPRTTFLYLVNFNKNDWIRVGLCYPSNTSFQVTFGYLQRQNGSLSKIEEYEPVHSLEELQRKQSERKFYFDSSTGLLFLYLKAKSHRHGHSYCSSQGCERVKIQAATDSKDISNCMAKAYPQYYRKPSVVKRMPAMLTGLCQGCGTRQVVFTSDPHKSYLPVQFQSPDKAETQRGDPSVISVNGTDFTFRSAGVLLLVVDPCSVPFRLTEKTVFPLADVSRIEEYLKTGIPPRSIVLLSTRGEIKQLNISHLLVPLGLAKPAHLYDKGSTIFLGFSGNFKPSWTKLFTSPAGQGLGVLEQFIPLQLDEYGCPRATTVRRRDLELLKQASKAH
- log2 fold change (erlotinib): 0.076
- log2 fold change [1]: 0.018
- log2 fold change [2]: -0.042
- log2 fold change [3]: 0.001
- log2 fold change [4]: 0.087
- log2 fold change [5]: 0.029
- log2 fold change [6]: -0.071
- log2 fold change [7]: -0.066
- log2 fold change [8]: 0.084
- log2 fold change [9]: 0.041
- log2 fold change (IRAK-1-4 Inhibitor I): 0
- log2 fold change (ibrutinib): 0.096
- log2 fold change [10]: -0.045
- log2 fold change (ralimetinib): -0.023
- log2 fold change [11]: -0.026
- log2 fold change [12]: 0.122
- log2 fold change [13]: 0.11
- log2 fold change (pinometostat): -0.035
- log2 fold change [14]: -0.211
- log2 fold change [15]: 0.057

Target: CDK16 isoform 2 (UniProt Q00536)
UniProt Q00536, sequence (Q00536 whole entry, looked up): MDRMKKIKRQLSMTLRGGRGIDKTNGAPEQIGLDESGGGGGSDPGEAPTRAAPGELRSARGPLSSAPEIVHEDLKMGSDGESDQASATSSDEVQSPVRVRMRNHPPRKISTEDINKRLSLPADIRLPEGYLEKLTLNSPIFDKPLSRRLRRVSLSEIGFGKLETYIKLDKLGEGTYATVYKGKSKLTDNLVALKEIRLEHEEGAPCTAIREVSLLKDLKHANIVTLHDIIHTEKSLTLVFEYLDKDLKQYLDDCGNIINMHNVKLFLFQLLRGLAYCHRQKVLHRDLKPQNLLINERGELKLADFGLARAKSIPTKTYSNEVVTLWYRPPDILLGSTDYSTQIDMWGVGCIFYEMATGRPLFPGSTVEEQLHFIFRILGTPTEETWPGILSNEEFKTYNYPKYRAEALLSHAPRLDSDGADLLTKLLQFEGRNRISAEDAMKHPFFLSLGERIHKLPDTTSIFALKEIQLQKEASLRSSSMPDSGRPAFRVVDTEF
- log2 fold change (erlotinib): -0.072
- log2 fold change [1]: -0.025
- log2 fold change [2]: -0.023
- log2 fold change [3]: -0.07
- log2 fold change [4]: 0.043
- log2 fold change [5]: -0.016
- log2 fold change [6]: -0.024
- log2 fold change [7]: 0.121
- log2 fold change [8]: 0.139
- log2 fold change [9]: -0.029
- log2 fold change (IRAK-1-4 Inhibitor I): -0.029
- log2 fold change (ibrutinib): -0.018
- log2 fold change [10]: 0.843 (active)
- log2 fold change (ralimetinib): 0.05
- log2 fold change [11]: -0.031
- log2 fold change [12]: 0.069
- log2 fold change [13]: 0.059
- log2 fold change (pinometostat): 0.016
- log2 fold change [14]: -0.03
- log2 fold change [15]: 0.025

Target: CCDC59 (UniProt Q9P031)
UniProt Q9P031, sequence (Q9P031 whole entry, looked up): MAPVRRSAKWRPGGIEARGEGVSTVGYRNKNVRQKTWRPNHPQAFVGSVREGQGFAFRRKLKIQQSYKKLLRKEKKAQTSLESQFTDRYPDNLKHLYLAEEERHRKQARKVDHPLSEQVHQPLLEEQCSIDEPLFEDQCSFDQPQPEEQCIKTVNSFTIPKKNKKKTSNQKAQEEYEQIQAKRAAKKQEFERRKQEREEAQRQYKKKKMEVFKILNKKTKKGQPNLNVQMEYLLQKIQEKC
- log2 fold change (erlotinib): -0.118
- log2 fold change [1]: -0.127
- log2 fold change [2]: -0.192
- log2 fold change [3]: 0.071
- log2 fold change [4]: -0.136
- log2 fold change [5]: -0.014
- log2 fold change [6]: -0.091
- log2 fold change [7]: 0.069
- log2 fold change [8]: 0.054
- log2 fold change [9]: -0.027
- log2 fold change (IRAK-1-4 Inhibitor I): -0.083
- log2 fold change (ibrutinib): -0.051
- log2 fold change [10]: 0.224
- log2 fold change (ralimetinib): 0.28
- log2 fold change [11]: -0.073
- log2 fold change [12]: 0.093
- log2 fold change [13]: 0.197
- log2 fold change (pinometostat): 0.233
- log2 fold change [14]: 0.036
- log2 fold change [15]: -0.468

Target: CDK1 (UniProt P06493)
UniProt P06493, sequence (P06493 whole entry, looked up): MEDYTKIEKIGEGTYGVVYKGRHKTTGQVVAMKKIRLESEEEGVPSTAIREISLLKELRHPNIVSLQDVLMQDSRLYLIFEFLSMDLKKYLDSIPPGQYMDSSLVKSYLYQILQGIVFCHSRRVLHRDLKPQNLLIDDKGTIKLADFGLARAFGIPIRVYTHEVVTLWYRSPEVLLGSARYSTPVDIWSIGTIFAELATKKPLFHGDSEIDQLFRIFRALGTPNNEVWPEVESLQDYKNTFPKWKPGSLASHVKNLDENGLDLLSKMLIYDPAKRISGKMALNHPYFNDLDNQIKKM
- log2 fold change (erlotinib): 0.045
- log2 fold change [1]: 0.06
- log2 fold change [2]: 0.021
- log2 fold change [3]: 0.003
- log2 fold change [4]: -0.054
- log2 fold change [5]: 0.018
- log2 fold change [6]: 0.003
- log2 fold change [7]: -0.003
- log2 fold change [8]: 0.007
- log2 fold change [9]: -0.009
- log2 fold change (IRAK-1-4 Inhibitor I): 0
- log2 fold change (ibrutinib): -0.046
- log2 fold change [10]: -0.401 (active)
- log2 fold change (ralimetinib): -0.031
- log2 fold change [11]: -0.051
- log2 fold change [12]: -0.02
- log2 fold change [13]: 0.051
- log2 fold change (pinometostat): 0
- log2 fold change [14]: 0.012
- log2 fold change [15]: -0.021
